# From PubChem BioAssay AID624151 (Broad Institute, 2012)
# Out of some 28,000 compounds screened, about 410 (1.5%) were called active. The entries come from a sample that favours actives as a whole. Values without a mark were called inactive. Rule as the data show it: active = activation above about 52%; inconclusive = no clear call, values can overlap the other calls; inactive = below that.
# Assay: mutant p53 pathway re-activators, primary screen, cell-based, SW480, luciferase, single point, HTS (AID 624151)
# Conditions: SW480 PUMA-promoter luciferase, p53 mutant reactivation; at 9.98 µM; active compounds read high
row,SMILES,activation
1,COc1ccc(S(=O)(=O)N(C)CC(=O)Nc2ccc3c(c2)OCCO3)cc1OC,-12.9%
2,Cc1ccc2oc(C(=O)Nc3nnc(SCc4ccccc4)s3)c(C)c2c1,17.4%
3,O=C(C[C@H]1C[C@@H]2c3cc(NS(=O)(=O)c4ccc(F)cc4)ccc3O[C@@H]2[C@@H](CO)O1)NCc1cccc(F)c1,-7.78%
4,O=C(NCc1ccccn1)C(=O)Nc1cccc(Cl)c1Cl,63.9% (active)
5,Cc1cc(=O)oc2cc(OC(C)C(=O)Nc3ccc(N4CCOCC4)cc3)ccc12 (stereo unspecified),7.05%
6,COc1ccc(NC(=O)CSc2nnnn2C)cc1Cl,47.7%
7,C[C@@H]1CN([C@H](C)CO)C(=O)c2cc(-c3ccc(C#N)cc3)cnc2O[C@@H]1CN(C)CC1CC1,-0.916%
8,Cc1ccc(-c2nc3cc(NC(=O)COc4ccc([N+](=O)[O-])cc4)ccc3o2)cc1C,21.6%
9,COc1ccc2c(c1)C(=O)CC(c1ccccc1)O2 (stereo unspecified),60.3% (active)
10,CCn1c(SCC(=O)O)nc2sc3c(c2c1=O)CC(C)(C)OC3,17.9%
11,O=C1c2ccccc2C(=O)N1CCCn1c2ccccc2c2nc3ccc([N+](=O)[O-])cc3cc21,9.36%
12,CCCN(Cc1cc2cccc(C)c2[nH]c1=O)S(C)(=O)=O,-2.56%
13,COc1ccc(N(CC(=O)Nc2ccccc2F)S(C)(=O)=O)cc1,-10.8%
14,Cc1cc2oc(C(=O)Nc3sc4c(c3C(=O)NCc3ccco3)CCC4)c(C)c2cc1C,-5.36%
15,C[C@@H]1CN([C@H](C)CO)C(=O)c2cc(C#Cc3cccnc3)cnc2O[C@@H]1CN(C)Cc1ccc(F)cc1,5.15%
16,COc1ccccc1NC(=O)CSc1ncc(-c2ccccc2)nn1,36.5%
17,Cc1ccc(C(=O)O)cc1S(=O)(=O)NCCCO,-7.19%
18,COc1ccccc1NC(=O)N(C)C[C@@H]1Oc2ncc(Br)cc2C(=O)N([C@@H](C)CO)C[C@@H]1C,3.31%
19,Cc1ccccc1-n1c(C)cc(/C=C2\NC(=O)NC2=O)c1C,22.9%
20,CS(=O)(=O)N(CC(=O)Nc1ccc(Br)cc1)c1cc(Cl)c(Cl)cc1Cl,-23.8%
21,C/C=C/c1ccc2c(c1)O[C@H](CN(C)Cc1cccc(F)c1)[C@H](C)CN([C@H](C)CO)S2(=O)=O,-12.7%
22,O=C(CS(=O)(=O)Cc1ccccc1)Nc1cccnc1,-13.2%

row,SMILES,activation
1,Cc1ccc(C(C)C)cc1OCC(O)Cn1cnc2ccccc21 (stereo unspecified),-15.4%
2,COc1cccc2cc(C(=O)C3C(=O)C(=O)N(CCN4CCOCC4)C3c3ccc(F)cc3)oc12 (stereo unspecified),4.69%
3,C[C@@H]1CCCCO[C@@H](CN(C)S(=O)(=O)c2cn(C)cn2)[C@@H](C)CN([C@@H](C)CO)C(=O)c2cc(NC(=O)NC3CCCCC3)ccc2O1,16%
4,CNC[C@H]1Oc2ncc(-c3ccccc3C)cc2C(=O)N([C@@H](C)CO)C[C@@H]1C,6.16%
5,Cc1[nH]c2ccccc2c1C(=O)CSc1ccc2ccccc2n1,-16.4%
6,CC(Sc1ncn(-c2ccccc2)n1)C(=O)Nc1ccc(Cl)cc1 (stereo unspecified),7.31%
7,CCCNC(=O)N(C)C[C@@H]1Oc2ncc(-c3ccccc3F)cc2C(=O)N([C@@H](C)CO)C[C@H]1C,16.1%
8,C[C@@H]1CN([C@@H](C)CO)C(=O)c2cc(/C=C/c3ccccc3)cnc2O[C@H]1CN(C)C(=O)Nc1ccc(C(F)(F)F)cc1,-18.8%
9,CCc1ccccc1NC(=O)CSc1nnc(N)s1,10.1%
10,O=C(CN1CCOCC1)Nc1ccc(NC(=O)CN2CCOCC2)c(Cl)c1,-19.4%
11,CCOc1ccc(NC(=O)Cn2c(=O)n(-c3ccc(Cl)cc3)c(=O)c3c4c(sc32)CCC4)cc1,-5.81%
12,COc1ccc(C(=O)CSc2nnc(-c3cccc(C)c3)n2-c2ccccc2)cc1,-17.1%
13,Cc1cccc(NC(=O)CSc2nnc3c4ccccc4nc(-c4ccccc4)n23)c1,13.8%
14,C[C@@H]1CCCCO[C@@H](CN(C)S(=O)(=O)c2cn(C)cn2)[C@H](C)CN([C@H](C)CO)C(=O)c2cc(NC(=O)NC3CCCCC3)ccc2O1,17%
15,CCCC#Cc1ccc2c(c1)O[C@@H](CN(C)CC1CC1)[C@@H](C)CN([C@H](C)CO)S2(=O)=O,1.22%
16,CC(=O)N1C(=S)NC(=O)/C1=C/c1c(Cl)cccc1Cl,-5.19%
17,C[C@H]1CN([C@@H](C)CO)C(=O)c2cc(C3=CCCC3)cnc2O[C@H]1CN(C)Cc1ccccc1C(=O)O,16.5%
18,COc1cc(NC(=O)COc2cc(C)c(Br)c(C)c2)c(OC)cc1Cl,0.202%
19,CCCN(C)C[C@H]1Oc2ncc(C#CCOC)cc2C(=O)N([C@@H](C)CO)C[C@H]1C,6.77%
20,CC(C)Cc1nc(SCC(=O)Nc2ccc3ccccc3c2)n[nH]1,9.32%
21,Cc1cc(=O)oc2cc(OC(C)C(=O)Nc3ccc(Cl)c(C(F)(F)F)c3)ccc12 (stereo unspecified),0.711%
22,COc1cc(NC(=O)COc2ccc(Br)cc2)ccc1NC(=O)c1ccccc1Cl,20.3%

row,SMILES,activation
1,COc1ccccc1-c1cnc2c(c1)C(=O)N([C@@H](C)CO)C[C@@H](C)[C@@H](CN(C)C(=O)c1cccnc1)O2,2.65%
2,C[C@@H]1CN([C@H](C)CO)C(=O)c2c(c3ccccc3n2C)-c2ccccc2CO[C@H]1CN(C)S(=O)(=O)c1ccccc1F,1.72%
3,COc1ccc(NC(=O)COc2cc(C)c(Br)c(C)c2)c([N+](=O)[O-])c1,-11.9%
4,CN(C)c1ccc(NC(=O)CSc2nc3c(c(C(F)(F)F)c2C#N)CCCCCC3)cc1,-6.67%
5,O=C(CSc1nnc(-c2ccc(Br)cc2)o1)Nc1ccc2ccccc2c1,-20.7%
6,CCCNC(=O)C[C@H]1C[C@@H]2c3cc(NS(=O)(=O)c4cccc(OC)c4)ccc3O[C@@H]2[C@@H](CO)O1,9.83%
7,COc1cc(NC(=S)NCCN2CCOCC2)c(OC)cc1Cl,-5.79%
8,Cc1ccc(S(=O)(=O)N(C)C[C@@H]2Oc3c(NC(=O)C4CC4)cccc3C(=O)N([C@H](C)CO)C[C@@H]2C)cc1,-8.13%
9,O=C(NCc1ccccn1)c1ccccc1C(=O)c1ccccc1,-9.74%
10,Cc1ccccc1-c1ccc2c(c1)O[C@@H](CN(C)C(=O)Nc1ccc(F)cc1)[C@H](C)CN([C@@H](C)CO)S2(=O)=O,-36.4%
11,COc1cccc(C#Cc2cnc3c(c2)C(=O)N([C@@H](C)CO)C[C@H](C)[C@H](CN(C)CC2CC2)O3)c1,4.89%
12,CC(C)c1cnc(NC(=O)Cc2ccccc2)s1,118% (active)
13,CCn1c(SCC(=O)Nc2ccc3c(c2)OCCO3)nnc1-c1ccncc1,-4.36%
14,C[C@@H]1CCCCO[C@H](CN(C)S(C)(=O)=O)[C@@H](C)CN([C@H](C)CO)C(=O)c2cc(NS(=O)(=O)c3ccc(Cl)cc3)ccc2O1,2.27%
15,CC(=O)Nc1ccc(NC(=O)CSc2nnc3c4cc(Br)ccc4n(C)c3n2)cc1,-24.7%
16,Cc1cccc(N(CC(=O)Nc2cccc([N+](=O)[O-])c2)S(C)(=O)=O)c1C,-1.11%
17,O=C(CSc1nnc(-c2ccccc2)n1-c1ccccc1)c1cccc([N+](=O)[O-])c1,-1.58%
18,CC(C)CC#Cc1cnc2c(c1)C(=O)N([C@@H](C)CO)C[C@H](C)[C@@H](CN(C)Cc1ccccc1C(=O)O)O2,-10.9%
19,C[C@@H]1CN([C@H](C)CO)C(=O)c2cc(-c3cncnc3)cnc2O[C@@H]1CN(C)Cc1ccc(Oc2ccccc2)cc1,9.54%
20,Cc1ccc(NC(=O)COc2ccccc2C)c([N+](=O)[O-])c1,109% (active)
21,CCn1c2ccccc2c2cc(NS(=O)(=O)c3ccccc3[N+](=O)[O-])ccc21,-0.615%
22,COc1ccc(-c2nnc(SCC(=O)Nc3cccc(SC)c3)n2C)cc1,-10.6%

row,SMILES,activation
1,O=C(CSc1nnc(-c2ccco2)n1-c1ccccc1)Nc1ccc(F)cc1,7.08%
2,COc1ccc(C(=O)Nc2cc(C)ccc2NC(=O)COc2ccccc2)cc1,28%
3,C[C@@H]1CN([C@H](C)CO)C(=O)c2cc(C#CC3(O)CCCC3)cnc2O[C@H]1CN(C)C(=O)C1CCC1,15%
4,Cc1ccc(C)c(OCC(=O)Nc2ccccc2C#N)c1,121% (active)
5,C[C@H]1CN([C@@H](C)CO)C(=O)c2cc(-c3ccc(C#N)cc3)cnc2O[C@@H]1CN(C)Cc1ccncc1,-0.372%
6,COc1cc(NC(=O)COc2ccccc2Br)c(OC)cc1Cl,132% (active)
7,CCCN(C)C[C@@H]1Oc2cc(-c3cccc(C#N)c3)ccc2S(=O)(=O)N([C@@H](C)CO)C[C@@H]1C,2.45%
8,Cc1ccc2nc(-c3ccc(Cl)c(NC(=O)COc4ccc(Br)cc4)c3)oc2c1,91.4% (active)
9,CCCNC(=O)N(C)C[C@H]1Oc2cc(C#CC(C)(C)O)ccc2S(=O)(=O)N([C@H](C)CO)C[C@@H]1C,14.1%
10,Cc1ccc2c(c1)CCCN2S(=O)(=O)c1cc(OCC(N)=O)c(C)cc1Cl,-21.2%
11,C[C@@H]1CN([C@@H](C)CO)S(=O)(=O)c2ccc(-c3cccc(C#N)c3)cc2O[C@@H]1CN(C)Cc1cccc(F)c1,-25.7%
12,CN(C)CCNc1oc(COc2ccc(F)cc2)nc1C#N,-4.45%
13,CCOc1ccc(Cl)cc1S(=O)(=O)NC1CC(C)(C)NC(C)(C)C1,2.34%
14,O=C(CN(C1CCCCC1)S(=O)(=O)c1ccc(Cl)cc1)Nc1ccccc1C(F)(F)F,3.31%
15,COc1cc([C@H](Cc2ccccc2)NC(C)=O)oc(=O)c1,12.8%
16,O=C(COc1ccc([N+](=O)[O-])cc1)Nc1ccc2oc(-c3cccc(F)c3)nc2c1,43.6%
17,C[C@@H]1CN([C@H](C)CO)S(=O)(=O)c2ccc(C#C[C@@H](C)O)cc2O[C@H]1CN(C)C(=O)CC1CC1,0.298%
18,COc1cc(Cl)c(C)cc1NC(=O)CN(C)S(=O)(=O)c1ccc2ccccc2c1,14.5%
19,COC(=O)c1cc(OC)c(OC)cc1NC(=O)c1cc(-c2ccc(C)o2)nc2ccccc12,21.7%
20,C[C@H](O)C#Cc1cnc2c(c1)C(=O)N([C@@H](C)CO)C[C@H](C)[C@H](CN(C)C(=O)c1ccccc1)O2,10.7%
